Test results: PubChem BioAssay (NCATS)
Inconclusive results are not listed. Active and inactive are the calls of the source. The call rests on the fitted dose curve; in most records, active means well fitted inhibition curve with a large enough effect; inconclusive means small, poorly fitted or top-dose-only effect; inactive means flat fitted curve, though single readings scatter.

test system: CRL-7250; test: Cytotoxic Profiling of Annotated Libraries Using Quantitative High-Throughput Screening (AID 1296008); conditions: Five cell lines viability, CellTiter-Glo ATP luminescence, 48-72 h; max response: stronger effect = lower value; further: nearly all actives have a fitted effect of over 60% in size
In short: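 Cells exposed to compounds for 48 or 72 hr at 37 degrees Celsius. Viability read as ATP-coupled luminescence with CellTiter-Glo after 10 min at room temperature.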
On the % scale 0 is the no-effect control and ±100 the full control effect; potency means the concentration at half of the fitted maximal effect.

| Compound | outcome | max response | Potency |
| --- | --- | --- | --- |
| C[C@@H]1C(=O)OC[C@H]2C(C(=O)O)=C[C@@H]3CC(C)(C)C[C@]312 | inactive |  |  |
| CC(C)C(N)C(=O)OCCOCn1cnc2c(=O)[nH]c(N)nc21 (stereo not given) |  | 2.37% (inactive) |  |
| C[C@@H]1O[C@@H](OC[C@H]2O[C@@H](OC(CCCCc3ccc(O)cc3)CCc3ccc(O)cc3)[C@H](O)[C@@H](O)[C@@H]2O)[C@H](O)[C@H](O)[C@H]1O (stereo not given in full) |  | 3.8% (inactive) |  |
| C=C1CCC2C(C)(C(=O)OC)CCCC2(C)C1CCC(C)CC(=O)O (stereo not given) | inactive |  |  |
| CN[C@H](CC(C)C)C(=O)N[C@H]1C(=O)N[C@@H](CC(N)=O)C(=O)N[C@H]2C(=O)N[C@H]3C(=O)N[C@H](C(=O)N[C@H](C(=O)O)c4cc(O)cc(O)c4-c4cc3ccc4O)[C@H](O[C@H]3C[C@](C)(N)[C@@H](O)[C@H](C)O3)c3ccc(c(Cl)c3)Oc3cc2cc(c3O[C@@H]2O[C@H](CO)[C@@H](O)[C@H](O)[C@H]2O[C@H]2C[C@](C)(NCc3ccc(-c4ccc(Cl)cc4)cc3)[C@@H](O)[C@H](C)O2)Oc2ccc(cc2Cl)[C@H]1O |  | 0.406% (inactive) |  |
| C[C@@H]1O[C@@H](O[C@H]2[C@H](O[C@H]3[C@H](O[C@H]4CC[C@@]5(C)C(CC[C@]6(C)C5CC=C5[C@@H]7CC(C)(C)CC[C@]7(C(=O)O[C@@H]7O[C@H](CO)[C@@H](O[C@@H]8O[C@@H](C)[C@H](O)[C@@H](O)[C@H]8O)[C@H](O)[C@H]7O)CC[C@]56C)C4(C)C)OC[C@H](O)[C@@H]3O)O[C@H](CO)[C@@H](O)[C@@H]2O)[C@H](O)[C@H](O)[C@H]1O (stereo not given in full) |  | -33.4% (inactive) |  |
| COc1cc(O)c([C@@H](CC(=O)N2CC(C)CC(C)C2)c2ccc3c(c2)OCO3)c(OC)c1 (stereo not given in full) |  | -6.18% (inactive) |  |
| C=C1CCC2C(C)(C(=O)O)CCCC2(C)C1CCC(C)CC(=O)O (stereo not given) |  | 1.5% (inactive) |  |
| C=C1CCC2C(C)(C)C(O)CCC2(C)C1CCC(C)CCOC(C)=O (stereo not given) | inactive |  |  |
| CN(C)c1nc(NC2CCC(NCCc3ccc(Br)cc3OC(F)(F)F)CC2)nc2ccccc12 (stereo not given) |  |  | 18.4 µM (active) |
| CC1OC(OC2C(OC3C(O[C@H]4CC[C@@]5(C)C(CC[C@]6(C)C5C(=O)C=C5C7CC(C)(C)CC(O)[C@]7(C)CC[C@]56C)C4(C)C)OC(C(=O)O)C(O)C3O)OCC(O)C2O)C(O)C(O)C1O (stereo not given in full) |  | -0.894% (inactive) |  |
| C[C@]1(CO)CCC[C@]2(C)C3=C(CCC12)COC3 (stereo not given in full) |  | -5.66% (inactive) |  |
| COC(=O)C1=C2Nc3ccccc3C23CCN2CCCC(C(C)O)(C1)C23 (stereo not given) | inactive |  |  |
| CC(C)(F)C[C@@H](N[C@@H](c1ccc(-c2ccc(S(C)(=O)=O)cc2)cc1)C(F)(F)F)C(=O)NC1(C#N)CC1 |  | 0.789% (inactive) |  |
| CC1CCC2(C=O)C(CO)=CCCC2C1(C)CC(=O)O (stereo not given) |  | 1.72% (inactive) |  |
| CC(=O)O[C@@H](CO[C@@H]1O[C@H](CO)[C@H](O)[C@H](O)[C@H]1O)[C@]1(C)C=C2CC[C@@H]3C(C)(C)[C@@H](O)CC[C@@]3(C)[C@@H]2CC1 |  | -3.06% (inactive) |  |
| COc1cc([C@H]2c3cc(O)c(OC)cc3C[C@@H](CO[C@@H]3O[C@H](CO)[C@@H](O)[C@H](O)[C@H]3O)[C@@H]2CO)ccc1O |  | -6.95% (inactive) |  |
| Cc1cc(O)c(-c2ccc([C@@H](C)CN(C)C)cc2)c2c1[nH]c(=O)c1sccc12 |  |  | 0.116 µM (active) |
| C=C1CCC2C(C)(C(=O)O)CCCC2(C)C1CC/C(=C\CO)CO (stereo not given) |  | 0.544% (inactive) |  |
| Cc1cc(OCc2nc(-c3ccccc3Cl)cs2)ccc1OCC(=O)O |  | -3.46% (inactive) |  |

| Compound | outcome | max response | Potency |
| --- | --- | --- | --- |
| COC(=O)c1cc(OC)c(O[C@@H]2O[C@@H](C)[C@H](O)[C@@H](O)[C@H]2O)c(OC)c1 | inactive |  |  |
| CC(=O)C12OC(C)(C)OC1CC1C3CCC4=CC(=O)C=CC4(C)C3(F)C(O)CC12C (stereo not given) |  | -7.35% (inactive) |  |
| O=C(NCc1cccc(O)c1)c1cc2cc(F)ccc2[nH]1 |  | 3.57% (inactive) |  |
| CC1(C)CC[C@]2(C(=O)O[C@@H]3O[C@H](CO)[C@@H](O)[C@H](O)[C@H]3O)CC[C@]3(C)C(=CCC4[C@@]5(C)C[C@@H](O)[C@H](O)C(C)(C)C5[C@H](O)C[C@]43C)[C@@H]2[C@@H]1O (stereo not given in full) | inactive |  |  |
| OCCc1ccc(O[C@@H]2O[C@H](CO)[C@@H](O)[C@H](O)[C@H]2O)cc1 |  | 2.72% (inactive) |  |
| C=CC(=O)Nc1cccc(CN2C(=O)N(c3c(Cl)c(OC)cc(OC)c3Cl)Cc3cnc(NCCCCN(CC)CC)nc32)c1 |  |  | 10.3 µM (active) |
| O=S(=O)(NCC1CC1)c1ccc(Nc2nccc(N3CCCc4cc(O)ccc43)n2)cc1 |  |  | 1.16 µM (active) |
| C[C@@H]1O[C@@H](O[C@H]2[C@H](OC(=O)[C@]34CCC(C)(C)C[C@H]3C3=CCC5[C@@]6(C)CC[C@H](O[C@@H]7O[C@H](C(=O)O)[C@@H](O)[C@H](O)[C@H]7O[C@@H]7O[C@H](CO)[C@H](O)[C@H](O)[C@H]7O)[C@@](C)(C=O)C6CC[C@@]5(C)[C@]3(C)C[C@H]4O)O[C@H](C)[C@H](O[C@@H]3O[C@H](C)[C@H](O)[C@H](O)[C@H]3O)[C@@H]2O)[C@H](O)[C@H](O)[C@H]1O[C@@H]1OC[C@@H](O)[C@H](O[C@@H]2O[C@H](CO)[C@@H](O)[C@H](O)[C@H]2O)[C@H]1O (stereo not given in full) |  | -5.26% (inactive) |  |
| C[C@@H]1CC[C@]2(C(=O)O)CC[C@]3(C)C(=CCC4[C@@]5(C)CC[C@H](O)C(C)(C)C5C(O)C[C@]43C)[C@@H]2[C@]1(C)O (stereo not given in full) |  | -5.69% (inactive) |  |
| CC[C@]12C=CCN3CC[C@@]4(c5cc([C@@]6(C(=O)OC)C[C@H]7C[C@@H](C(C)(F)F)CN(Cc8c6[nH]c6ccccc86)C7)c(OC)cc5N(C)[C@H]4[C@@](O)(C(=O)OC)[C@@H]1OC(C)=O)[C@@H]32 |  |  | 0.485 µM (active) |
| CC[C@H]1OC(=O)[C@H](C)[C@@H](O[C@H]2C[C@@](C)(OC)[C@@H](O)[C@H](C)O2)[C@H](C)[C@@H](O[C@@H]2O[C@H](C)C[C@H](N(C)C)[C@H]2O)[C@](C)(O)C[C@@H](C)C(=O)[C@H](C)[C@H]2OC(=O)O[C@@]21C |  | 0.0016% (inactive) |  |
| CCCCc1ccc(C(=O)Nc2cc(-c3ccc(Cl)cc3)nn2-c2ccc(Cl)cc2)cc1 |  | -0.768% (inactive) |  |
| Cc1cc(Nc2ncc3cc(-c4c(Cl)cccc4Cl)c(=O)n(C)c3n2)ccc1F |  |  | 1.84 µM (active) |
| C/C(=C\CC[C@@H](C)[C@H]1CC(O)[C@@]2(C)C3CC[C@H]4C(C)(C)[C@@H](OC5OCC(O)C(O)C5OC5OC(CO)C(O)C(O)C5O)CC[C@@]45C[C@@]35CC(O)[C@]12C)C(=O)O (stereo not given in full) |  | -2.5% (inactive) |  |
| C/C(=C/CO)CC[C@@H]1[C@@](C)(O)CCC2C(C)(C)CCC[C@]21C (stereo not given in full) |  | 1.57% (inactive) |  |
| C[C@@H]1O[C@@H](O[C@@H]2[C@@H](O[C@@H]3O[C@@H](C)[C@H](O[C@@H]4OC[C@H](O)[C@H](O[C@@H]5OC[C@@H](O)[C@H](O)[C@H]5O)[C@H]4O)[C@@H](O[C@@H]4OC[C@](O)(CO)[C@H]4O)[C@H]3O)[C@H](OC(=O)[C@]34CCC(C)(C)C[C@H]3C3=CCC5[C@@]6(C)C[C@H](O)[C@H](O[C@@H]7O[C@H](CO[C@@H]8OC[C@H](O)[C@H](O)[C@H]8O)[C@@H](O)[C@H](O)[C@H]7O)C(C)(C)C6CC[C@@]5(C)[C@]3(C)C[C@H]4O)OC[C@H]2O)[C@H](O)[C@H](O)[C@H]1O (stereo not given in full) | inactive |  |  |
| COc1ccc(/C=C/C(=O)O[C@@H]2[C@@H](O)[C@H](C)O[C@@H](O[C@H]3[C@@H]4C=CO[C@@H](O[C@H]5O[C@@H](CO)[C@H](O)[C@@H](O)[C@@H]5O)[C@@H]4[C@@]4(CO)O[C@@H]34)[C@@H]2OC(C)=O)cc1 |  | -2.4% (inactive) |  |
| CC(=O)OCC1(O)CCC2C(COC3OC(CO)C(O)C(O)C3OC(=O)/C=C/c3ccc(O)cc3)=COC(OC(=O)CC(C)C)C21 (stereo not given) | inactive |  |  |
| CCN1CCN(Cc2ccc(Nc3ncc(F)c(-c4cc(F)c5nc(C)n(C(C)C)c5c4)n3)nc2)CC1 |  | -7.11% (inactive) |  |
| Cc1cc(C(=O)N2CCCCc3ccccc32)ccc1CNC(=O)N1CCC[C@H]1C(=O)N(C)C |  | -2.89% (inactive) |  |
